# In article PMC7862700, “An all-to-all approach to the identification of sequence-specific readers for epigenetic DNA modifications on cytosine”:
# Columns and labels:
# Assay in all cases: DAPPL (digital affinity profiling via proximity ligation, sequencing); 10 mM Tris-HCl pH 7.5, 50 mM NaCl, 1 mM DTT, 4% glycerol, room temperature, 30 min; GST-TFs on glutathione beads, 16-mer random dsDNA library, 0.1% formaldehyde crosslink after washing; high values mean tight binding
# [1] = target: T1, FEV (Homo sapiens, UniProt Q99581 1-238); conditions: protein: recombinant; tags: N-terminal GST; dsDNA, one strand shown
# T1 sequence: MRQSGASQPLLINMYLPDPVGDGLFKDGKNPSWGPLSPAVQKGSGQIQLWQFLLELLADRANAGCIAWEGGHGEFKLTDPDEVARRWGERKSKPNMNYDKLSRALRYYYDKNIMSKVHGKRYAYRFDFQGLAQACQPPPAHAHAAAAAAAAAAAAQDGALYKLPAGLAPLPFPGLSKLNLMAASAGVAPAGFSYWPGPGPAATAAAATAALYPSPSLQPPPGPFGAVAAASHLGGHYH
# Procedure, shortened: (§1)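 Binding signal is each hexamer's read frequency for a factor divided by its frequency in the tag-only sample. The factors were GST-fused human transcription factors from yeast, captured on glutathione beads, DNA-barcoded and pooled with that sample. Pools were incubated with 200 nmole of a random double-stranded 16-mer DNA library in Tris/NaCl/DTT/glycerol buffer at room temperature for 30 min, then washed, crosslinked with 0.1% formaldehyde, proximity-ligated with BsaI/T4 ligase (1 h, 37 °C), PCR-amplified and sequenced on an Illumina NextSeq500.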
# [2] = target: ETV5 (Homo sapiens, UniProt P41161 1-510); conditions: protein: recombinant; tags: N-terminal GST; dsDNA, one strand shown
# Procedure, shortened: as §1
# [3] = target: HSF1 (Homo sapiens, UniProt Q00613 1-529); conditions: protein: recombinant; tags: N-terminal GST; chain copies: 3; dsDNA, one strand shown
# Procedure, shortened: as §1
# [4] = target: T2, SPIC (Homo sapiens, UniProt Q8N5J4 1-248); conditions: protein: recombinant; tags: N-terminal GST; dsDNA, one strand shown
# T2 sequence: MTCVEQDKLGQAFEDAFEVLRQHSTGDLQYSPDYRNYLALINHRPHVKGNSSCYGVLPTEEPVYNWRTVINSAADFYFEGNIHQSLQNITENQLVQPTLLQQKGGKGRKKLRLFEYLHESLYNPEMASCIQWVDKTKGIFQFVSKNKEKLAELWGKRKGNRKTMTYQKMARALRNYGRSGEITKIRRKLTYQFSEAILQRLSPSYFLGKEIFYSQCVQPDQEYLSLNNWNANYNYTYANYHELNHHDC
# Procedure, shortened: as §1
# [5] = target: ELF4 (Homo sapiens, UniProt Q99607 1-663); conditions: protein: recombinant; tags: N-terminal GST; dsDNA, one strand shown
# Procedure, shortened: as §1
# [6] = target: T3, ELK4 (Homo sapiens, UniProt P28324-2 1-405); conditions: protein: recombinant; tags: N-terminal GST; dsDNA, one strand shown
# T3 sequence: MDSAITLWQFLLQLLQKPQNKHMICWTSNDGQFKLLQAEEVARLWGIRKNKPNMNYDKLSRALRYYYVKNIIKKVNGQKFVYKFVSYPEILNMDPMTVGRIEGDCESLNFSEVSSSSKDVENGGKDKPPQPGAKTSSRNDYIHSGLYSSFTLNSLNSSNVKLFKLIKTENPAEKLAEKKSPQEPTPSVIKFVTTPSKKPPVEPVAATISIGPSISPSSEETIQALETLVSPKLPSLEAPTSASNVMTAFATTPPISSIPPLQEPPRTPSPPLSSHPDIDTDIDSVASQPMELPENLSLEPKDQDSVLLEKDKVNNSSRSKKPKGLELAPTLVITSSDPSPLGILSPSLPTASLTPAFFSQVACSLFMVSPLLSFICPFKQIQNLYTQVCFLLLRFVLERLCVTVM
# Procedure, shortened: as §1
# [7] = target: T4, ETV2 (Homo sapiens, UniProt O00321 1-342); conditions: protein: recombinant; tags: N-terminal GST; dsDNA, one strand shown
# T4 sequence: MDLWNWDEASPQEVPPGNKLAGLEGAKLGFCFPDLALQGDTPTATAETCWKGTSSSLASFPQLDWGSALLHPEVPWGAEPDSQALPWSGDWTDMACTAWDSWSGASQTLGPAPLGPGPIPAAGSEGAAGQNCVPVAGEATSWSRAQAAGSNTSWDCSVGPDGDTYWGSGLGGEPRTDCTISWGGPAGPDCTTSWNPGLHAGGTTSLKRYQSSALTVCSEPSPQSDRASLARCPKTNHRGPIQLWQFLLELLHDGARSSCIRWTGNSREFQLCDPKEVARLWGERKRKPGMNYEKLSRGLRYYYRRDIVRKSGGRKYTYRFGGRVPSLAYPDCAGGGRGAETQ
# Procedure, shortened: as §1
# [8] = target: T5, ELF3 (Homo sapiens, UniProt P78545 1-371); conditions: protein: recombinant; tags: N-terminal GST; dsDNA, one strand shown
# T5 sequence: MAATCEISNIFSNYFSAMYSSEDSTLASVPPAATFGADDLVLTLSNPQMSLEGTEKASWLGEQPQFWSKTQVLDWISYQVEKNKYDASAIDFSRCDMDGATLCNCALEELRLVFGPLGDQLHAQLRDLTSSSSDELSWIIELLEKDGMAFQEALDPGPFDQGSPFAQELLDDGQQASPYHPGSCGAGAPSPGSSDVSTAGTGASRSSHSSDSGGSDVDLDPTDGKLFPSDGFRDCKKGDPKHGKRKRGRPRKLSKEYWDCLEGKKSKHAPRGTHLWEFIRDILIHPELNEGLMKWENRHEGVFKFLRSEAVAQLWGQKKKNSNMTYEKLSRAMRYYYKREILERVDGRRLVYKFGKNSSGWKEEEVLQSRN
# Procedure, shortened: as §1
# [9] = target: CRX (Homo sapiens, UniProt O43186 1-299); conditions: protein: recombinant; tags: N-terminal GST; dsDNA, one strand shown
# Procedure, shortened: as §1
# [10] = target: ETV1 (Homo sapiens, UniProt P50549 1-477); conditions: protein: recombinant; tags: N-terminal GST; dsDNA, one strand shown
# Procedure, shortened: as §1
# [11] = target: T6, ERF (Homo sapiens, UniProt P50548 1-548); conditions: protein: recombinant; tags: N-terminal GST; dsDNA, one strand shown
# T6 sequence: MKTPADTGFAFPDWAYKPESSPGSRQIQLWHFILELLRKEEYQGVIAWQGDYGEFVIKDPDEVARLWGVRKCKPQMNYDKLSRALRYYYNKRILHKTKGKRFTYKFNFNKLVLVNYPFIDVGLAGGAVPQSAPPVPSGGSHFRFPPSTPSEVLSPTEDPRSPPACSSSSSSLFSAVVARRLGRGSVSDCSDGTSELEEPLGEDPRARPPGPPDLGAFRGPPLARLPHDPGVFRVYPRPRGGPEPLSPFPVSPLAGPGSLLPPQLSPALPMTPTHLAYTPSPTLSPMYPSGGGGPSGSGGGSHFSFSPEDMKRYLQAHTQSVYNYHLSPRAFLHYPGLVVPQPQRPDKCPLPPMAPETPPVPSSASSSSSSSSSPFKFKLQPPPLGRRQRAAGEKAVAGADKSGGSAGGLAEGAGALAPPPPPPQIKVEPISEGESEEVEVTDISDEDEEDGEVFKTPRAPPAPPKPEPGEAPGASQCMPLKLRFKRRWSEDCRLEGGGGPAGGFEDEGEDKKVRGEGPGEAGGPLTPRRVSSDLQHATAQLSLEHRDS
# Procedure, shortened: as §1
# [12] = target: T7, ETV3L (Homo sapiens, UniProt Q6ZN32 1-361); conditions: protein: recombinant; tags: N-terminal GST; dsDNA, one strand shown
# T7 sequence: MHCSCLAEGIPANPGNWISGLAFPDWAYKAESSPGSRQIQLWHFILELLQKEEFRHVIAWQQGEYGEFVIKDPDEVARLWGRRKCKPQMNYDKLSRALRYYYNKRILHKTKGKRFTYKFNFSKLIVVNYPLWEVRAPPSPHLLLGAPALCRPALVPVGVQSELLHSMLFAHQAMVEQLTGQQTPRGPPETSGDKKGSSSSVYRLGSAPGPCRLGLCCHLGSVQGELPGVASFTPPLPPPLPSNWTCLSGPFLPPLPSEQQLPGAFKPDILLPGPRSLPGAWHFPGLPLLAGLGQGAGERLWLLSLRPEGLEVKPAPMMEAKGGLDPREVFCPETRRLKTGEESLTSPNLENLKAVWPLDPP
# Procedure, shortened: as §1
# [13] = target: T8, ETS2 (Homo sapiens, UniProt P15036 1-469); conditions: protein: recombinant; tags: N-terminal GST; dsDNA, one strand shown
# T8 sequence: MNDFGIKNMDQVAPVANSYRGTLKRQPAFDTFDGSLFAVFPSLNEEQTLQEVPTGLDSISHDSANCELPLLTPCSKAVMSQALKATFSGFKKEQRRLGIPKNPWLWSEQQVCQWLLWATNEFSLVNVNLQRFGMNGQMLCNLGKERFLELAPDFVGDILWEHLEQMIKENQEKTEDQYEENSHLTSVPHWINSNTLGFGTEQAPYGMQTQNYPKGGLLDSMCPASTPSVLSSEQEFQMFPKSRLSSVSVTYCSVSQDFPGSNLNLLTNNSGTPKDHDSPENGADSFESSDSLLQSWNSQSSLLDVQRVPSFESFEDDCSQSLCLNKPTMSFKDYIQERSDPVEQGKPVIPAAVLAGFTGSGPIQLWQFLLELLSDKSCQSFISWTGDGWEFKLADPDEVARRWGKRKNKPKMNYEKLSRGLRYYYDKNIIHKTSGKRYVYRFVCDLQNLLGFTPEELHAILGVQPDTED
# Procedure, shortened: as §1
# [14] = target: T9, SPDEF (Homo sapiens, UniProt O95238 1-335); conditions: protein: recombinant; tags: N-terminal GST; dsDNA, one strand shown
# T9 sequence: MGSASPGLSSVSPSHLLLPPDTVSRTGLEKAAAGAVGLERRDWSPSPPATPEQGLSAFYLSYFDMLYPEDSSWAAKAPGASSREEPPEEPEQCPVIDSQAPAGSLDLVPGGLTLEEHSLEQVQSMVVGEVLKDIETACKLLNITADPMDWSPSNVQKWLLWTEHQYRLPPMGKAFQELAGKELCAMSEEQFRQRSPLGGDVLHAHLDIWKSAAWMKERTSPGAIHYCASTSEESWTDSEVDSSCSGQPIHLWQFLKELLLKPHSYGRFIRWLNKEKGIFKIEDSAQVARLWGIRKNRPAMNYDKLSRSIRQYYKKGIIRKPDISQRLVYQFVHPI
# Procedure, shortened: as §1
# [15] = target: T10, ETV7 (Homo sapiens, UniProt Q9Y603 1-341); conditions: protein: recombinant; tags: N-terminal GST; dsDNA, one strand shown
# T10 sequence: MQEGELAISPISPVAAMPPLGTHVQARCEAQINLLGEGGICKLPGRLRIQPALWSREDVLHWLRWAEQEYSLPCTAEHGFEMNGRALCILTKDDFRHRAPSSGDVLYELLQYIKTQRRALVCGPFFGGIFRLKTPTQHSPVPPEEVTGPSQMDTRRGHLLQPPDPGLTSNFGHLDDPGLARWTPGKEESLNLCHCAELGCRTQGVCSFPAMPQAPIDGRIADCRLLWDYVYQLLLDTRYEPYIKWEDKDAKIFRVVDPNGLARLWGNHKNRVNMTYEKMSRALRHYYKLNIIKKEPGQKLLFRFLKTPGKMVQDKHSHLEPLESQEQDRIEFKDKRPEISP
# Procedure, shortened: as §1
# [16] = target: T11, ELF5 (Homo sapiens, UniProt Q9UKW6-2 1-255); conditions: protein: recombinant; tags: N-terminal GST; dsDNA, one strand shown
# T11 sequence: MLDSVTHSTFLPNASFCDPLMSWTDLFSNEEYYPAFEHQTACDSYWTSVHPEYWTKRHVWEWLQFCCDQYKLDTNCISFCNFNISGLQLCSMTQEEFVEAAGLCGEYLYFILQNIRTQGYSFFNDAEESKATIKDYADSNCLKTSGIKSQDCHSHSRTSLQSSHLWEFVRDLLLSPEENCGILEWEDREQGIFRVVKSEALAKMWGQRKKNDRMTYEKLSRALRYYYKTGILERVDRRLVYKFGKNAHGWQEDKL
# Procedure, shortened: as §1
# [17] = target: T12, ETV3 (Homo sapiens, UniProt P41162-2 1-143); conditions: protein: recombinant; tags: N-terminal GST; dsDNA, one strand shown
# T12 sequence: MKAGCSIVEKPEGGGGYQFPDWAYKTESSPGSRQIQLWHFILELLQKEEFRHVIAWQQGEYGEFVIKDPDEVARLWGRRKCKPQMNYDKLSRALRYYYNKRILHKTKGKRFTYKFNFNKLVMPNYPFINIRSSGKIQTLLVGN
# Procedure, shortened: as §1
# [18] = target: ETV6 (Homo sapiens, UniProt P41212 1-452); conditions: protein: recombinant; tags: N-terminal GST; dsDNA, one strand shown
# Procedure, shortened: as §1
# ELF4, sequence (Q99607 whole entry): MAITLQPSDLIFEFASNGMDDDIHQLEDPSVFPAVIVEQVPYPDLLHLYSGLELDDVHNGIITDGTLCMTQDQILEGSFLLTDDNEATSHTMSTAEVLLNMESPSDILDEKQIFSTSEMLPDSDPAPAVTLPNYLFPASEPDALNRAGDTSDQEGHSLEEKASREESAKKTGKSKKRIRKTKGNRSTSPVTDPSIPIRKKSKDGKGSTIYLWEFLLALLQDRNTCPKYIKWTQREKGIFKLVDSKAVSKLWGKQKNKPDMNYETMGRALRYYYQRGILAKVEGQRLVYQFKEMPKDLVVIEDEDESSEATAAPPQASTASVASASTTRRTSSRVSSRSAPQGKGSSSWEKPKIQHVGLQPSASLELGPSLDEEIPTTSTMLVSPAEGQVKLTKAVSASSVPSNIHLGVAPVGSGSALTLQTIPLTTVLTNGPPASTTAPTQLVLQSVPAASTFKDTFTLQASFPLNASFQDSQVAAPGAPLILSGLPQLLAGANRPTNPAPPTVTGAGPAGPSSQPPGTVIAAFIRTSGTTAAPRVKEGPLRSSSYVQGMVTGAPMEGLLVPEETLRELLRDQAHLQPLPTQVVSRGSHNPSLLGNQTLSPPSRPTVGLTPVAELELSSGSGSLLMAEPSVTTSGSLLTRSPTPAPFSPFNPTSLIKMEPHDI
# CRX, sequence (O43186 whole entry): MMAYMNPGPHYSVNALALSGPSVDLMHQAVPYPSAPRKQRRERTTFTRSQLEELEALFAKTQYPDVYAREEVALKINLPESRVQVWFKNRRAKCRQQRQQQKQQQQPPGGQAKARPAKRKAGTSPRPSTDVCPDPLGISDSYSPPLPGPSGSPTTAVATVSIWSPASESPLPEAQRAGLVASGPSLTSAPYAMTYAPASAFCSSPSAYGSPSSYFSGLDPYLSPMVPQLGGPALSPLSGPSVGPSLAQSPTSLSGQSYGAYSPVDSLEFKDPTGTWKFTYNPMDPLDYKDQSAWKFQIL
# ETV1, sequence (P50549 whole entry): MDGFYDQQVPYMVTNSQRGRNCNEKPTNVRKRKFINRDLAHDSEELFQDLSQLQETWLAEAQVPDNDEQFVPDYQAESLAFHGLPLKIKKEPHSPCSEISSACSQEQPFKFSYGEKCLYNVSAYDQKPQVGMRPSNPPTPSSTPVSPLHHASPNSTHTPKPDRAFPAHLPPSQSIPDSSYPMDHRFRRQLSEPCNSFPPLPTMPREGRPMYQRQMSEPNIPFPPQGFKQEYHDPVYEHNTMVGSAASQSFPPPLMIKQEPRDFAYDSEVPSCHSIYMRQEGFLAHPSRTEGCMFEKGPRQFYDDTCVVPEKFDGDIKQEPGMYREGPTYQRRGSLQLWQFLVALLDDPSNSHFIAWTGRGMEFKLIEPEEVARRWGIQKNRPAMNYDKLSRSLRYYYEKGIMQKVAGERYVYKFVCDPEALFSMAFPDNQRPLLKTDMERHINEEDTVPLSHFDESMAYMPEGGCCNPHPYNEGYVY
# HSF1, sequence (Q00613 whole entry): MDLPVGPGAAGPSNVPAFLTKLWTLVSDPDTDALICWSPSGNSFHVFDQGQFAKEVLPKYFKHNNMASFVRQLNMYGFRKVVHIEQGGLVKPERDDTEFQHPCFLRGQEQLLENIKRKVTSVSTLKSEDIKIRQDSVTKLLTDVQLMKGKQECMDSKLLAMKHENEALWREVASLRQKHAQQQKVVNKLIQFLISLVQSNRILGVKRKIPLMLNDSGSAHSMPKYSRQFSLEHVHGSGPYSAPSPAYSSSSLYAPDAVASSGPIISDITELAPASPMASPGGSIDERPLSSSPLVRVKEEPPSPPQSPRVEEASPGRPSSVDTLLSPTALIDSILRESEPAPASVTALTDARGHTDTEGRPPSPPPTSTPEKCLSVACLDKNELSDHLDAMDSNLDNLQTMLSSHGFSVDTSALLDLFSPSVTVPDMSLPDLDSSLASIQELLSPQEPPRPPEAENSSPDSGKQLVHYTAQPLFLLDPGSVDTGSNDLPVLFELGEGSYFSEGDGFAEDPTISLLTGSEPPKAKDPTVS
# ETV5, sequence (P41161 whole entry): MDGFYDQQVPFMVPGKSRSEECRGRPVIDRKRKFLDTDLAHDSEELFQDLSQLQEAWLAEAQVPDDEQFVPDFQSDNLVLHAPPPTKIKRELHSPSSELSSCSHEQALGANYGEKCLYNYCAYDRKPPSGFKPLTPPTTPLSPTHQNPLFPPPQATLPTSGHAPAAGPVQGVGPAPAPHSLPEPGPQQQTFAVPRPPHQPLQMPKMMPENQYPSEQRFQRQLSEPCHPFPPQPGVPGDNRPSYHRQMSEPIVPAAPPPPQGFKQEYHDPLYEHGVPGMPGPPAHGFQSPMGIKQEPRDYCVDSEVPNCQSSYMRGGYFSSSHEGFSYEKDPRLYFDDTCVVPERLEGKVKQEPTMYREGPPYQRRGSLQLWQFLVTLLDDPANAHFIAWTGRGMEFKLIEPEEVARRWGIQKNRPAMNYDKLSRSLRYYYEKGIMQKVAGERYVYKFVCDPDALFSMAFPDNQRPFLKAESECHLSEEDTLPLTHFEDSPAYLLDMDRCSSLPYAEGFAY
# ETV6, sequence (P41212 whole entry): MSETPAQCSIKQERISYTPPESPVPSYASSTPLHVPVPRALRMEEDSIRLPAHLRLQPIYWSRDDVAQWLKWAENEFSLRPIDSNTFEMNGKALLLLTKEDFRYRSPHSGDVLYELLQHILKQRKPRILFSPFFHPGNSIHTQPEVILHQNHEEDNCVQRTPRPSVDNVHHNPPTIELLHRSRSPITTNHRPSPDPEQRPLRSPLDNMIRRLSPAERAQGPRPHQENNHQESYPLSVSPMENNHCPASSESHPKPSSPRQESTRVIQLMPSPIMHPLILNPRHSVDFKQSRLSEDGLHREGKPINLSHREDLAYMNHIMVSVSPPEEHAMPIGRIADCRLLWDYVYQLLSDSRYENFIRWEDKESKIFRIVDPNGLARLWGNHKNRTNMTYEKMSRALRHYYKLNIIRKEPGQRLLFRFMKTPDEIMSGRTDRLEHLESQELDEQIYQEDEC
sequence,measurement,setting,value
CTTGCT,binding signal,[1],"1.25 fold enrichment (6-mer frequency, TF over GST control)"
same,binding signal,[2],"1.39 fold enrichment (6-mer frequency, TF over GST control)"
same,binding signal,[3],"1.24 fold enrichment (6-mer frequency, TF over GST control)"
same,binding signal,[4],"1.52 fold enrichment (6-mer frequency, TF over GST control)"
same,binding signal,[5],"1.35 fold enrichment (6-mer frequency, TF over GST control)"
same,binding signal,[6],"1.34 fold enrichment (6-mer frequency, TF over GST control)"
same,binding signal,[7],"1.58 fold enrichment (6-mer frequency, TF over GST control)"
same,binding signal,[8],"1.52 fold enrichment (6-mer frequency, TF over GST control)"
same,binding signal,[9],"1.18 fold enrichment (6-mer frequency, TF over GST control)"
same,binding signal,[10],"1.36 fold enrichment (6-mer frequency, TF over GST control)"
same,binding signal,[11],"1.36 fold enrichment (6-mer frequency, TF over GST control)"
same,binding signal,[12],"1.37 fold enrichment (6-mer frequency, TF over GST control)"
same,binding signal,[13],"1.21 fold enrichment (6-mer frequency, TF over GST control)"
same,binding signal,[14],"1.23 fold enrichment (6-mer frequency, TF over GST control)"
same,binding signal,[15],"1.52 fold enrichment (6-mer frequency, TF over GST control)"
same,binding signal,[16],"1.27 fold enrichment (6-mer frequency, TF over GST control)"
same,binding signal,[17],"1.33 fold enrichment (6-mer frequency, TF over GST control)"
same,binding signal,[18],"1.36 fold enrichment (6-mer frequency, TF over GST control)"
